In the supplement of paper PMC6089552:
The whole screen tested about 3,200 compounds, of which about 300 (9.4%) showed activity. The list comes from a sample in which actives are over-represented; it also holds similar structures and randomly drawn compounds. Values without a mark were called inactive.

Test system: A673/TR/shEF
Experiment: cell viability (LOESS-normalised, relative to median of negative controls) (log2 ratio); higher = more viable cells (less compound effect), active = hit call of the paper (over 3 MAD below the median)
Details: treatment time: 72 h
In short: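 Viability of A673/TR/shEF Ewing sarcoma cells was determined by CellTiter-Glo luminescence. The cells, at 1,500 per well in 384-well plates, were grown with or without doxycycline from 24 h before compound addition to switch on EWS-FLI1 shRNA knockdown, then exposed for three days to library compounds at two or more concentrations or to DMSO controls. Signals were LOESS-corrected plate by plate, normalised to the negative-control median and log2-transformed.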

[1] = 0.103 µM, library screen: screen3, EWS-FLI1 expression: high (no doxycycline)
[2] = 0.103 µM, library screen: screen3, EWS-FLI1 expression: low (doxycycline-induced shRNA knockdown)
[3] = 0.25 µM, library screen: screen1, EWS-FLI1 expression: high (no doxycycline)
[4] = 0.25 µM, library screen: screen1, EWS-FLI1 expression: low (doxycycline-induced shRNA knockdown)
[5] = 0.25 µM, library screen: screen2, EWS-FLI1 expression: high (no doxycycline)
[6] = 0.25 µM, library screen: screen2, EWS-FLI1 expression: low (doxycycline-induced shRNA knockdown)
[7] = 0.308 µM, library screen: screen3, EWS-FLI1 expression: high (no doxycycline)
[8] = 0.308 µM, library screen: screen3, EWS-FLI1 expression: low (doxycycline-induced shRNA knockdown)
[9] = 0.926 µM, library screen: screen3, EWS-FLI1 expression: high (no doxycycline)
[10] = 0.926 µM, library screen: screen3, EWS-FLI1 expression: low (doxycycline-induced shRNA knockdown)
[11] = 2.5 µM, library screen: screen1, EWS-FLI1 expression: high (no doxycycline)
[12] = 2.5 µM, library screen: screen1, EWS-FLI1 expression: low (doxycycline-induced shRNA knockdown)
[13] = 2.5 µM, library screen: screen2, EWS-FLI1 expression: high (no doxycycline)
[14] = 2.5 µM, library screen: screen2, EWS-FLI1 expression: low (doxycycline-induced shRNA knockdown)
[15] = 2.8 µM, library screen: screen3, EWS-FLI1 expression: high (no doxycycline)
[16] = 2.8 µM, library screen: screen3, EWS-FLI1 expression: low (doxycycline-induced shRNA knockdown)
[17] = 8.3 µM, library screen: screen3, EWS-FLI1 expression: high (no doxycycline)
[18] = 8.3 µM, library screen: screen3, EWS-FLI1 expression: low (doxycycline-induced shRNA knockdown)
[19] = 25 µM, library screen: screen3, EWS-FLI1 expression: high (no doxycycline)
[20] = 25 µM, library screen: screen3, EWS-FLI1 expression: low (doxycycline-induced shRNA knockdown)

CC(C(=O)O)c1cccc(C(=O)c2ccccc2)c1 (stereo not given)
cell viability (log2) [1]: 0.106
cell viability (log2) [2]: 0.0412
cell viability (log2) [3]: 0.12
cell viability (log2) [4]: -0.0201
cell viability (log2) [5]: 0.204
cell viability (log2) [6]: 0.13
cell viability (log2) [7]: 0.093
cell viability (log2) [8]: 0.102
cell viability (log2) [9]: 0.0295
cell viability (log2) [10]: 0.058
cell viability (log2) [11]: 0.103
cell viability (log2) [12]: 0.0158
cell viability (log2) [13]: 0.122
cell viability (log2) [14]: 0.173
cell viability (log2) [15]: 0.145
cell viability (log2) [16]: 0.11
cell viability (log2) [17]: 0.0932
cell viability (log2) [18]: 0.0536
cell viability (log2) [19]: 0.0365
cell viability (log2) [20]: 0.131

CC(=O)O[C@H]1C[C@@H](OC(C)=O)C(C)(C)C2CC(=O)[C@]3(C)C(CC[C@@]4(C)[C@H](C(=O)O)OC(=O)C5OC543)[C@]21C (stereo not given in full)
cell viability (log2) [3]: 0.123
cell viability (log2) [4]: 0.114
cell viability (log2) [11]: 0.0482
cell viability (log2) [12]: 0.118

CCC(=O)NCC1OC(n2cnc3c(NCc4ccccc4)ncnc32)C(O)C1O (stereo not given)
cell viability (log2) [5]: 0.0412
cell viability (log2) [6]: 0.0737
cell viability (log2) [13]: 0.224
cell viability (log2) [14]: 0.113

COC(=O)C[C@H]1C(C)(C)C(=O)[C@@H]2CC3=C4CC(OC)O[C@@H](c5ccoc5)[C@]4(C)CCC3[C@@]1(C)C2=O (stereo not given in full)
cell viability (log2) [3]: 0.115
cell viability (log2) [4]: 0.14
cell viability (log2) [11]: 0.0882
cell viability (log2) [12]: 0.172

COc1ccc(-c2coc3cc(OC(C)=O)cc(OC(C)=O)c3c2=O)cc1
cell viability (log2) [3]: 0.0854
cell viability (log2) [4]: -0.00831
cell viability (log2) [11]: 0.156
cell viability (log2) [12]: 0.114

COc1c(O)cc2occ(-c3ccc(O)cc3)c(=O)c2c1O
cell viability (log2) [3]: 0.15
cell viability (log2) [4]: 0.0261
cell viability (log2) [11]: 0.0979
cell viability (log2) [12]: 0.0895

CC(=O)O[C@H]1CC[C@]2(C)[C@H]3CC=C4[C@@H]5CC(C)(C)CC[C@]5(C(=O)O)CC[C@@]4(C)[C@]3(C)CC[C@H]2C1(C)C
cell viability (log2) [3]: 0.0325
cell viability (log2) [4]: 0.0553
cell viability (log2) [11]: 0.0391
cell viability (log2) [12]: 0.0458

Cc1nnc(C(C)C)n1C1C[C@H]2CC[C@@H](C1)N2CC[C@H](NC(=O)C1CCC(F)(F)CC1)c1ccccc1 (stereo not given in full)
cell viability (log2) [1]: 0.00773
cell viability (log2) [2]: 0.0537
cell viability (log2) [7]: 0.179
cell viability (log2) [8]: 0.0864
cell viability (log2) [9]: 0.11
cell viability (log2) [10]: 0.0142
cell viability (log2) [15]: 0.152
cell viability (log2) [16]: 0.0241
cell viability (log2) [17]: 0.00455
cell viability (log2) [18]: 0.0886
cell viability (log2) [19]: 0.0767
cell viability (log2) [20]: 0.0769

C=C1C(=O)OC2CC1C(OC(C)=O)C/C(C)=C/CC/C(C)=C\CCC2(C)O (stereo not given)
cell viability (log2) [3]: 0.18
cell viability (log2) [4]: 0.0249
cell viability (log2) [11]: 0.0625
cell viability (log2) [12]: -0.139

O=C1c2ccc(O)cc2OC(c2cc(O)c(O)c(O)c2)C1O (stereo not given)
cell viability (log2) [3]: 0.0896
cell viability (log2) [4]: 0.0484
cell viability (log2) [11]: 0.165
cell viability (log2) [12]: 0.11

Nc1nc(Cl)nc2c1ncn2[C@@H]1O[C@H](CO)[C@@H](O)[C@H]1O
cell viability (log2) [5]: 0.323
cell viability (log2) [6]: 0.0766
cell viability (log2) [13]: 0.0971
cell viability (log2) [14]: -0.0176

Nc1nc(Cl)nc2c1ncn2[C@@H]1O[C@H](COP(=O)(O)OP(=O)(O)OP(=O)(O)O)[C@H](O)C1O (stereo not given in full)
cell viability (log2) [5]: 0.146
cell viability (log2) [6]: 0.0571
cell viability (log2) [13]: 0.0213
cell viability (log2) [14]: 0.0355

Nc1nc(Cl)nc2c1ncn2[C@H]1C[C@H](O)[C@@H](CO)O1
cell viability (log2) [1]: 0.0389
cell viability (log2) [2]: -0.0254
cell viability (log2) [7]: 0.0133
cell viability (log2) [8]: 0.0217
cell viability (log2) [9]: 0.0147
cell viability (log2) [10]: 0.0591
cell viability (log2) [15]: -0.0664
cell viability (log2) [16]: 0.0972
cell viability (log2) [17]: -0.402 (active)
cell viability (log2) [18]: -0.0455
cell viability (log2) [19]: -1.32 (active)
cell viability (log2) [20]: -0.402 (active)

Nc1ncnc2c1ncn2[C@H]1C[C@H](O)[C@@H](CO)O1
cell viability (log2) [3]: 0.0888
cell viability (log2) [4]: 0.137
cell viability (log2) [11]: 0.0495
cell viability (log2) [12]: 0.162

OC[C@H]1O[C@@H](n2cnc3c(NC4CCCC4)nc(Cl)nc32)[C@H](O)[C@@H]1O
cell viability (log2) [5]: 0.143
cell viability (log2) [6]: 0.038
cell viability (log2) [13]: 0.169
cell viability (log2) [14]: 0.0636

Nc1nc(Cl)nc2c1ncn2[C@@H]1O[C@H](CO)[C@@H](O)[C@@H]1F
cell viability (log2) [1]: 0.0438
cell viability (log2) [2]: 0.0567
cell viability (log2) [7]: 0.104
cell viability (log2) [8]: 0.0694
cell viability (log2) [9]: -0.027
cell viability (log2) [10]: 0.0481
cell viability (log2) [15]: -0.287 (active)
cell viability (log2) [16]: 0.0753
cell viability (log2) [17]: -1.27 (active)
cell viability (log2) [18]: -0.0627
cell viability (log2) [19]: -3.63 (active)
cell viability (log2) [20]: -0.69 (active)

CC1(NCC(O)COc2cccc3[nH]ccc23)CCC(C(C)(C)NC(=O)CBr)CC1 (stereo not given)
cell viability (log2) [5]: 0.126
cell viability (log2) [6]: 0.0547
cell viability (log2) [13]: 0.106
cell viability (log2) [14]: 0.0182

CCOc1c(Br)cc(C=C(C#N)c2nn(-c3ccccc3)c(N)c2C#N)cc1OC
cell viability (log2) [3]: 0.0856
cell viability (log2) [4]: 0.124
cell viability (log2) [11]: 0.0719
cell viability (log2) [12]: 0.193

CCOC(=O)c1c[nH]c2c(C)cccc2c1=O
cell viability (log2) [3]: 0.111
cell viability (log2) [4]: 0.0771
cell viability (log2) [11]: 0.1
cell viability (log2) [12]: -0.0609

CC[C@H]1OC(=O)[C@H](C)[C@@H](O[C@H]2C[C@@](C)(OC)[C@@H](O)[C@H](C)O2)[C@H](C)[C@@H](O[C@@H]2O[C@H](C)C[C@H](N(C)C)[C@H]2O)[C@](C)(O)C[C@@H](C)[C@@H]2N[C@@H](COCCOC)OC([C@H]2C)[C@]1(C)O
cell viability (log2) [3]: 0.163
cell viability (log2) [4]: 0.065
cell viability (log2) [11]: 0.143
cell viability (log2) [12]: 0.0253
